In PubChem BioAssay (NCATS) one finds Potency data, which are given here for 40 compounds.

The structures appear in SMILES notation. Inconclusive results are not listed. Where a call stands in place of a potency, no number is given. Active and inactive are the calls of the source. Calls follow the shape of the dose curve; as a rule, active = well fitted cell-killing curve with a large enough effect; inconclusive = small, poorly fitted or top-dose-only effect; inactive = no such curve, though single readings can be large or run the other way.
Potency is read from the fitted curve at half-maximal effect.

A short description of this test: qHTS of pediatric cancer cell lines to identify multiple opportunities for drug repurposing: Primary screen for NB1643 cells (AID 1347099). Also: nearly all actives have a fitted effect of over 50% in size. To be noted: NB1643 neuroblastoma viability, CellTiter-Glo luminescence, 48 h; series mostly up to 46 µM. From the text: Drug repurposing or repositioning has been offered as a strategy for drug development in oncology programs. This approach has special potential for childhood cancers and other rare or orphan diseases, where the expected return on new drug development has been a disincentive to pharmaceuticals. […] In this project we exploit the poly-pharmacology of drugs to discover new indications via phenotypic screening of a panel of 19 well-characterized cell lines derived from solid tumors seen in children and adolescents. The goal is to identify approved drugs with previously unrecognized anticancer properties that has the potential to reveal new mechanisms and biological processes involved in carcinogenesis or drug resistance. We employed a titration-based paradigm (quantitative high-throughput screening or qHTS), where all compounds were tested at multiple concentrations for their effect on cell viability. Concentration-response curves (CRCs) were derived directly from the primary screen, and both potency and efficacy values were used to identify compounds with robust bioactivity profiles. We screened the NIH Chemical Genomics Center (NCGC) Pharmaceutical Collection (NPC) and Mechanism Interrogation Plate (MIPE) small molecule collections of approved and investigational compounds against these cell lines; and measured metabolically active cells after 48 hours of compound treatment as a proxy for cell viability. […] Assay Submitter: Nathalia J. Martinez, National Center for Advancing Translational Sciences, National Institutes of Health, Rockville, MD, USA; email: natalia.martinez@nih.gov Shen, M et al. Quantitative high-throughput phenotypic screening of pediatric cancer cell lines identifies multiple opportunities for drug repurposing. Oncotarget 2017 Dec 19;9(4):4758-4772. PMID 29435139.
The cells were obtained from University of North Carolina (UNC), Pediatric Preclinical Testing Program (PPT), and Coriell Institute (CI). qHTS cell viability assay: Cells were assayed in growth media at a density of 500-1,000 cells/well. Five microliters of cells were dispensed into 1,536-well, white, solid-bottom, TC-treated plates (Greiner Bio One) using a multidrop dispenser and incubated at 37 degrees C, 5% CO2, under a humidified atmosphere for 5 hours. Twenty-three nanoliters of compounds and controls (neutral control DMSO or positive control bortezomib at final concentration of 2.3 µM) were subsequently transferred by Kalypsys pintool. For primary screens, the MIPE collection was tested at 11-point dilutions (final concentrations range from 0.78 nM to 46 µM) and the NPC collection at 8-point dilutions (final concentrations range from 0.59 nM to 46 µM). Compounds tested in follow-up screens were assayed at 11-point dilutions. Cells were incubated for 48 hours, followed by addition of 3 µL of CellTiter-Glo (Promega). After a 15 min incubation at room temperature, samples were analyzed for luminescence intensity using a ViewLux High-throughput CCD imager equipped with clear filters.
`CCNC(=O)NCc1cccc(Cl)c1`: the Potency result is “inactive”.
In the case of `CCN(CC)CCOc1ccccc1C(=O)CCc1ccccc1`, the Potency entry is “inactive”.
The same measure for `O=C(O)P(=O)(O)O`: “inactive”; for `CCC(CC)(CC(=O)Nc1cccc(/C=C/c2nc(C3CCC3)cs2)c1)C(=O)O`: “inactive”; for `COc1ccc(CN(CCN(C)C)c2ncccn2)cc1`: “inactive”.
Next, `CC(C)[C@@H]1CC[C@@H](C)CC1=O`: “inactive”; `CO[C@H]1C=CO[C@@]2(C)Oc3c(C)c(O)c4c(O)c(c(/C=N/N5CCN(C)CC5)c(O)c4c3C2=O)NC(=O)/C(C)=C\C=C[C@H](C)[C@H](O)[C@@H](C)[C@@H](O)[C@@H](C)[C@H](OC(C)=O)[C@@H]1C`: “inactive”.
The same measure for `Cl/C(=C\n1cncn1)c1ccc(Cl)cc1Cl`: “inactive”; for `CCOC(=O)c1c(N)sc2c1CCN(Cc1ccccc1)C2`: “inactive”; for `CCCCN=C(N)N=C(N)N`: “inactive”.
In the case of `O=C1C(O)=C(O)C(=O)C(O)=C1O`, the Potency result is “inactive”.
Next, `NC(=O)C1(N2CCCCC2)CCN(CCCC(=O)c2ccc(F)cc2)CC1`: “inactive”.
Next, `CCOC(=O)[C@H](CCc1ccccc1)N[C@@H](C)C(=O)N1[C@H](C(=O)O)C[C@@H]2CCC[C@@H]21`: “inactive”; `Cc1ncc(CO)c(C=O)c1O`: “inactive”; `CCN1/C(=C/C=C/c2sc3ccccc3[n+]2CC)Sc2ccccc21`: 2.91 µM (active).
Consider `Nc1nc(N)c(-c2ccccc2)s1`, for which the Potency entry is “inactive”.
The same measure for `NCCNC(=O)c1ccc(Cl)cn1`: “inactive”; for `Nc1nc(-c2ccccc2)c(Br)c(=O)[nH]1`: “inactive”; for `O=C(O)CCC(=O)Nc1ccc(S(=O)(=O)Nc2nccs2)cc1`: “inactive”.
The same measure for `O=C1OC2(c3ccccc31)c1cc(Br)c(O)c(Br)c1Oc1c2cc(Br)c(O)c1Br`: “inactive”.
The same measure for `CC1=C(C(=O)O)N2C(=O)[C@@H](NC(=O)[C@H](N)c3ccccc3)[C@H]2SC1`: “inactive”.
Regarding `CCCCCCCCCCCCCCCCO`, the Potency result is “inactive”.
For the compound `NCc1ccccc1Sc1ccccc1CO`, the Potency result was “inactive”.
For `CN1CCN(c2cc3c(cc2F)c(=O)c(C(=O)O)cn3-c2ccc(F)cc2)CC1`, the Potency entry is “inactive”.
The same measure for `Cc1nc(-c2ccc(Cl)cc2)oc1COC(C)(C)C(=O)O`: “inactive”.
Next, `CCCCc1cc2ccccc2c(OCCN(C)C)n1`: “inactive”; `c1ccc(-c2nc[nH]c2-c2ccccc2)cc1`: “inactive”.
Next, `O=C(CCCN1CC=C(n2c(=O)[nH]c3ccccc32)CC1)c1ccc(F)cc1`: 26.6 µM (active); `Cc1cc2c(OCC(CNC(C)(C)C)OC(=O)c3ccccc3)cccc2[nH]1` (stereo not given): “inactive”.
On to `CCN(CC)CCNC(=O)c1cc(Br)c(N)cc1OC`, for which the Potency entry was “inactive”.
Next, `c1ccc(CC2=NCCN2)cc1`: “inactive”; `CN(Cc1ccc(C(C)(C)C)cc1)Cc1cccc2ccccc12`: “inactive”; `NC1CCN(c2nc3c(cc2F)c(=O)c(C(=O)O)cn3-c2ccc(F)cc2F)C1` (stereo not given): “inactive”.
The same measure for `Cc1cc(CC(=O)O)c(C)n1-c1ccc(Cl)cc1`: “inactive”; for `CC(C)CCCC(C)N` (stereo not given): “inactive”; for `CCN(CC)CCOC(=O)C1(c2ccccc2)CCCC1`: “inactive”.
The same measure for `NS(=O)(=O)c1cc2c(cc1Cl)NC(CC1CCCC1)NS2(=O)=O` (stereo not given): “inactive”; for `COc1cc(C(=S)N2CCOCC2)ccc1O`: “inactive”.
Regarding `N#CCC(=O)NN`, the Potency result was “inactive”.
Next, `CCCCCCCCCCCCSCCOCCO`: “inactive”.
